Measured values published in PubChem BioAssay (EPA / NIEHS).
Results filed as inconclusive are left out. Active and inactive are the calls of the source. The calls were made as follows: active = hit-call score of the fitted dose curve at least 0.9, where 1 is the maximum; inconclusive = response in the unintended direction; inactive = score below 0.9.

tested on: frog Estrogen Receptor (ESR1), gene 398734; experiment: ATG_frER1_XSP1: Attagene TRANS-FACTORIAL Multi-Species (XSP1) HepG2 Assay for frog Estrogen Receptor (ESR1) (AID 2283777)
Description: ATG_XSP1_multi-species_TRANS is a cell-based, multiplexed assay created by modifying the existing Attagene TRANS-FACTORIAL system to include a panel of nuclear receptors from some or all the following species: human (Homo sapiens), mouse (Mus musculus), frog (Xenopus laevis), zebrafish (Danio rerio), chicken (Gallus gallus), and turtle (Chrysemys picta). The ECOTOX-FACTORIAL format uses HepG2, a human liver cell line, with measurements taken at 24 hours after chemical dosing in a 24-well plate. Xsp1 included 3 nM 6-alpha-fluorotestosterone to partially stimulate the androgen receptor.ATG_frER1_XSP1 is one of 29 assay components measured or calculated from the ATG_XSP1_multi-species_TRANS assay. It is designed to make measurements of mRNA induction, a form of inducible reporter, as detected with fluorescence intensity signals by Reverse transcription polymerase chain reaction (RT-PCR) and Capillary electrophoresis technology.The assay endpoint ATG_frER1_XSP1 was analyzed in the positive analysis fitting direction relative to DMSO as the negative control and baseline of activity. Using a type of inducible reporter, measures of mRNA for gain-of-signal activity can be used to understand the reporter gene at the transcription factor-level as they relate to the gene ER. Furthermore, this assay endpoint can be referred to as a primary readout, because this assay has produced multiple assay endpoints where this one serves a reporter gene function. To generalize the intended target to other relatable targets, this assay endpoint is annotated to the nuclear receptor intended target family, where the subfamily is steroidal.
Human liver HepG2 cells are transiently transfected with multiple reporter transcription units (MRTUs) in 6-well plates using FuGene 6 reagent (Roche; 3 ml FuGene/1 mg DNA). The MRTU constructs are regulated by a cis-regulating element (promoter). […] A major difference between the CIS and TRANS system is that in CIS activities of endogenous TFs are measured, whereas the TRANS assay evaluates changes in activities of exogenous, chimeric NR-Gal4 proteins. […] At the end of 24 hour incubation, total RNA was isolated using TriZol reagent (Invitrogen). The isolated RNA is then reverse-transcribed using oligo(dT) primer and Mo-MLV reverse transcriptase (Invitrogen) with DNAse I (Ambion) treatment for 30 min. The one-tenth of the produced cDNA was amplified by PCR using Taq DNA polymerase (Invitrogen) and two reporter sequence-specific primers. The PCR products were fluorescently labeled by primer extension with 6-arboxyfluorescein (6-FAM) 5'-labeled reporter sequence-specific primer (2 min at 95 C, 20 s at 68 C and 10 min at 72 C) and these products were digested with 5U of HpaI (New England Biolabs) for 2h at 37 C. The fragments were purified using Qiaquick PCR columns (Qiagen), analyzed on an ABI 3130xL genetic analyzer (Applied Biosystems) with peak positions identified by using a set of X-rhodamine (ROX)-labeled MapMarker1000 molecular weight standards (BioVentures). The raw capillary electrophoresis data was processed using Attagraph software (Attagene).

Row | Structure (SMILES) | outcome | AC50
1 | C#CCOS(=O)OC1CCCCC1Oc1ccc(C(C)(C)C)cc1 (configuration not stated) | inactive | –
2 | C=CC1(C)OC(=O)N(c2cc(Cl)cc(Cl)c2)C1=O (configuration not stated) | inactive | –
3 | CC(C)(C)c1ccc(CSc2cnn(C(C)(C)C)c(=O)c2Cl)cc1 | inactive | –
4 | COC(=O)N(OC)c1ccccc1COc1ccn(-c2ccc(Cl)cc2)n1 | inactive | –
5 | COc1ccc(C(c2ccc(OC)cc2)C(Cl)(Cl)Cl)cc1 | – | 0.368 µM (active)
6 | CC(C)Oc1cc(-n2nc(C(C)(C)C)oc2=O)c(Cl)cc1Cl | – | 7.92 µM (active)
7 | CCCCC(CC)COC(=O)c1ccccc1C(=O)OCC(CC)CCCC (configuration not stated) | inactive | –
8 | CCCC1COC(Cn2cncn2)(c2ccc(Cl)cc2Cl)O1 (configuration not stated) | inactive | –
9 | CCCN(CCC)c1c([N+](=O)[O-])cc(S(N)(=O)=O)cc1[N+](=O)[O-] | – | 12.7 µM (active)
10 | CCCCOC(=O)c1ccccc1C(=O)OCCCC | inactive | –
11 | COP(=S)(OC)Oc1nc(Cl)c(Cl)cc1Cl | – | 31 µM (active)
12 | CON(C)C(=O)Nc1ccc(Cl)c(Cl)c1 | – | 10.4 µM (active)
